# Bioassay records deposited in PubChem BioAssay by several laboratories.
# Sampled rows, rich in hits. Any-hit rate of the full collection: about 3%.
# Arbovirus anti: antivirals against arbovirus infection, primary screen, cell-based, full library, 10K replicate subset; 200,000 compounds, 0.37% hits; arbovirus infection cell-based antiviral screen; inhibition, % at 10 µM; in the data active means inhibition above about 30%
# Mcl1-Bid inh: Mcl-1/Bid binding inhibitors, primary screen, biochemical, TR-FRET, 1536-well; Induced myeloid leukemia cell differentiation protein Mcl-1 (Homo sapiens), Q07820; TR-FRET Mcl-1/Bid-Dy647 peptide binding; inhibition, % at 21.7 µM; 220,000 compounds, 0.97% hits;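 active means compounds that cut the binding signal by more than half at the single screening dose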;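 further: His-tagged Mcl-1 with europium anti-His antibody binding Bid BH3 peptide; 0% = Mcl-1 plus peptide wells and 100% = peptide-only wells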
# Target sequence (Q07820 whole entry, looked up): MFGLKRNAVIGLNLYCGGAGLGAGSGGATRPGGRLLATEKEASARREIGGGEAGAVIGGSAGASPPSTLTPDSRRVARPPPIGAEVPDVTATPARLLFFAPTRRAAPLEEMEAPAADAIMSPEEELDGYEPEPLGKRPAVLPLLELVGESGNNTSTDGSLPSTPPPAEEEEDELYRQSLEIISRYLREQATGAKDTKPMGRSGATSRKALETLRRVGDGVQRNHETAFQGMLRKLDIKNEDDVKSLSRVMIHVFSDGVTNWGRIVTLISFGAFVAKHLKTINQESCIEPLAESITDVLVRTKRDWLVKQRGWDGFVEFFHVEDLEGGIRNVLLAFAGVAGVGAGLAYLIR
# 14-3-3 Bad PPI: inhibitors of 14-3-3 zeta/Bad binding, primary screen, biochemical, TR-FRET, bovine 14-3-3 zeta. 14-3-3 protein zeta/delta (Bos taurus), P63103. inhibition, % at 21.7 µM. TR-FRET 14-3-3zeta/Dy647-pBad peptide displacement, 1 h. 220,000 compounds, 0.71% hits;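 active means inhibition above about 70%, limit read from the data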;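 further: 0% = full 14-3-3 plus peptide FRET controls and 100% = background without 14-3-3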
# Target sequence (P63103 whole entry, looked up): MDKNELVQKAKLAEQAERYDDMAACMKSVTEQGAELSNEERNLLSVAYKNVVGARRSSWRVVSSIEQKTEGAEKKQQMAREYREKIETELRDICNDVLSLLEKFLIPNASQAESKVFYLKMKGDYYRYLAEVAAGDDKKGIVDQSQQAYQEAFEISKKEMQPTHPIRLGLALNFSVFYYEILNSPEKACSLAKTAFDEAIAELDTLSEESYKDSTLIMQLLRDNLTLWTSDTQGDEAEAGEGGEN
# Mcl1-Noxa inh: Mcl-1/Noxa binding inhibitors, primary screen, biochemical, TR-FRET, 1536-well; Induced myeloid leukemia cell differentiation protein Mcl-1 (Homo sapiens), Q07820; TR-FRET Mcl-1/Noxa peptide binding, 2 h; inhibition, % at 21.7 µM; 220,000 compounds, 1.5% hits;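 active means compounds that cut the protein-peptide binding signal by more than 50% relative to plate controls in a single-dose test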;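 further: His-tagged Mcl-1 with rhodamine Noxa BH3 peptide and terbium anti-His antibody; 0% = Mcl-1 plus Noxa peptide wells and 100% = peptide-only wells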
# Bim-Mcl-1: inhibitors of Bim peptide binding to Mcl-1, primary screen, biochemical, bead-based flow cytometry, multiplex; Induced myeloid leukemia cell differentiation protein Mcl-1 (Homo sapiens), Q07820; Bim peptide-Mcl-1 binding; inhibition, % at 10 µM; 190,000 compounds, 0.1% hits; AID 1009, 2008; in the data active means inhibition above about 40%;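 further: 0% = no compound tracer wells and 100% = peptide blocker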
# * marks the source's active call; other numbers are inactive results; x = not tested or not shown; [ ] = remark or other dose.
SMILES,Arbovirus anti,Mcl1-Bid inh,14-3-3 Bad PPI,Mcl1-Noxa inh,Bim-Mcl-1
CC1CCCCC12NC(=O)N(CC(=O)Nc1sc3c(c1C(N)=O)CCC3)C2=O (centres undefined),19,-61,-5,82*,-1
COc1cccc(N2C(=O)C3NN=C(C(=O)CN4C(=O)c5ccccc5C4=O)C3C2=O)c1 (centres undefined),x,-14,1,1,x
CN(C)[C@@H]1C(=O)C(C(=O)NCN2CCCC2)=C(O)[C@@]2(O)C(=O)C3=C(O)c4c(O)cccc4[C@@](C)(O)C3CC12 (some centres undefined),2,87*,85*,103*,22
COc1cc(N2CCCC2)c(OC)cc1/C=C(/C#N)c1ccc(Br)cc1,0,-12,10,11,x
O=C1OC(/C(=C\Nc2cc(Cl)ccc2O)[N+](=O)[O-])c2ccccc21 (centres undefined),6,-45,2,17,0
CCCC(C)NC(=O)c1ccc(C2SCC(=O)N2Cc2ccco2)cc1 (centres undefined),-10,-8,-7,-1,-3
CC(=O)Nc1ccc(S(=O)(=O)NCC2CCC(C(=O)NC(C)c3ccc4c(c3)OCCO4)CC2)cc1 (centres undefined),1,-30,1,22,-4
COc1cccc(/C=N/NC(=O)c2ccc3nc[nH]c3c2)c1O,x,-85,-9,48,x
COCc1cc(CN2CCN(Cc3ccsc3)C(CCO)C2)ccc1OC (centres undefined),0,2,-4,2,0
COc1cccc(NC2=NCC(=O)N2Cc2cccs2)c1,-3,17,71*,15,-3
CCOc1c(Cl)cc(CNc2ccc(N3CCCC3)cc2)cc1OC,-7,-19,-3,88*,9
O=c1c2ccccc2nc2n1CCCCC2,9,-34,-6,10,-1
COc1ccc(N2CCN(C(c3cccc(OC)c3OC)c3nnnn3C3CCCC3)CC2)cc1 (centres undefined),-3,-27,77*,26,0
Cc1cc(=O)oc2cc(OCC(=O)N/N=C/c3ccccc3[N+](=O)[O-])ccc12,4,63*,64,50,1
CCNC(=O)c1cc(S(=O)(=O)N(C)C)c(Cl)cc1Cl,-2,72*,88*,28,2
COc1cccc(OCc2cc(/C=N/Nc3ccc(C(=O)O)cc3)ccc2OC)c1,x,-34,1,67*,x
Cc1ccc(S(=O)(=O)/N=C2/C=C(Sc3ncn[nH]3)C(=O)c3ccccc32)cc1,-44,65*,88*[fluorescence artefact?],98*,-7
COc1cccc(-c2cc(C(=O)Nn3cnnc3)c3ccccc3n2)c1,38*,2,2,18,2
CC1(C)CC(=O)C(C(C#Cc2ccccc2)C2=C(O)CC(C)(C)CC2=O)=C(O)C1,4,8,36,57*,-5
CC(=O)Nc1ccc2ccccc2c1,6,-12,92*[fluorescence artefact?],8,-2
C=CCn1c(C(C)NC(=O)c2cccc(C)c2)n[nH]c1=S (centres undefined),3,-2,-4,28,-2
CCC(C)[C@H](NC(=O)Nc1ccccc1F)C(=O)OC (some centres undefined),x,-8,-13,-1,x
O=C(CSc1nnnn1-c1ccccc1)Nc1nsc(-c2ccc(Cl)cc2)n1,-2,9,22,-33,-6
CSc1ncccc1C(=O)NC(C)C1CC2CCC1C2 (centres undefined),1,-10,-2,3,0
CN(C)c1ccc(P(=O)(OC2CCCCC2)C(O)c2ccncc2)cc1 (centres undefined),x,-89,-3,2,x
SMILES,Arbovirus anti,Mcl1-Bid inh,14-3-3 Bad PPI,Mcl1-Noxa inh,Bim-Mcl-1
Fc1ccc(C2=Nc3cccc4cccc(c34)N2)cc1,-4,-43,-5,19,24
O=C(O)CCN1C(=O)S/C(=C\c2cccnc2)C1=O,x,91*,0,13,x
CN(C)c1ccc(NC(=O)c2ccc3c(c2)nnn3C)cc1,-3,-59,-14,61*,0
CCOC(=O)C1CCCN(c2c(N3CCN(c4cccc(Cl)c4)CC3)c(=O)c2=O)C1 (centres undefined),6,86*,5,-1,-4
COC(=O)CCN(C(=O)c1cccc([N+](=O)[O-])c1)c1ccccn1,3,5,-1,18,2
Cc1cc(C)c(C)c(S(=O)(=O)N2CCN(CC(=O)NC(=O)NCc3ccccc3)CC2)c1C,-3,-14,9,-7,61*
COc1ccc(/C=C/C(=O)NC(=S)Nc2cc([N+](=O)[O-])ccc2O)cc1OC,6,13,49,93*,0
O=C(c1cccc(S(=O)(=O)Nc2cccc(C(F)(F)F)c2)c1)N1CCOCC1,x,-16,-1,38,x
O=C1C(=O)N(Cc2ccco2)C(c2cccs2)/C1=C(\O)c1cccc([N+](=O)[O-])c1 (centres undefined),x,15,-1,21,x
CCCCn1nc2cc(C(=O)NCc3ccc(OC(F)(F)F)cc3)ccc2c1OC,12,-13,71*,15,-2
O=C(Cc1ccccc1)N/N=C/c1cccc([N+](=O)[O-])c1,0,-12,-8,9,-4
C#CCOCCOCCOCCNc1nc(N2CCN(C(=O)[C@H](CCCCN)n3cc(C(N)[C@H](C)CC)nn3)CC2)nc(N2CCN(C(=O)[C@H](CCC(=O)O)n3cc(C(N)[C@H](C)CC)nn3)CC2)n1 (some centres undefined),3,75*,44,32,2
C=CCNC(=O)c1ccc(-c2nc(-c3ccc(Cl)c(Cl)c3)cs2)cc1,-1,-15,8,5,0
N#C/C(=C(/O)COC(=O)c1ccc(Cl)c(S(=O)(=O)N2CCOCC2)c1)c1nc2ccccc2[nH]1,-9,-1,4,52*,-1
Cc1ccccc1OCC(=O)N=Nc1c(O)n(C)c2ccccc12,x,-26,11,-27,x
O=C(Nc1ccc(S(=O)(=O)N2CCOCC2)cc1)c1cccnc1,x,-1,-9,-9,x
Cc1ccc(NC(=S)N(CCN2CCOCC2)Cc2cc3cc4c(cc3[nH]c2=O)OCO4)cc1,0,-85,-8,9,0
CN(C)S(=O)(=O)c1cccc(N=C2NN=C(c3ccccc3)CS2)c1,-9,-36,4,34,-2
O=C(O)C1Nc2c(C(=O)N3CCOCC3)cccc2C2C=CCC12 (centres undefined),-5,5,16,80*,6
O=C(CNC(=O)c1ccccc1F)N/N=C/c1cc(Br)ccc1OC(=O)/C=C/c1ccco1,-20,-28,-15,14,-5
COc1ccccc1NC(=O)CC(NC1CCCCC1)C(=O)O (centres undefined),5,3,-7,19,-6
CCOC(=O)C1(Cc2cccc(OC)c2)CCN(Cc2cccc(OC)c2O)CC1,33*,-54,-7,26,0
Cc1ccc(-c2nc(NC(=O)CSc3cc(C)c4ccccc4n3)ns2)cc1,-17,-23,75*,-212,-425
CC(C)(C)C1CCc2c(C(=O)NNC(=O)CCC(=O)O)csc2C1 (centres undefined),5,-8,-1,104*,-6
CC1(OC(=O)C2CCCC2)C(=O)C=C2C=C(c3ccsc3)N(CCc3ccccn3)C=C2C1=O (centres undefined),x,-23,-5,32,x
